What all share (test): DAPPL (digital affinity profiling via proximity ligation, sequencing); 10 mM Tris-HCl pH 7.5, 50 mM NaCl, 1 mM DTT, 4% glycerol, room temperature, 30 min; GST-TFs on glutathione beads, 16-mer random dsDNA library, 0.1% formaldehyde crosslink after washing; high values mean tight binding
Common to all, as to settings: protein: recombinant; tags: N-terminal GST; dsDNA, one strand shown

For assay [1], the target named is T1, FLI1 (Homo sapiens, UniProt Q01543 1-452).
T1 sequence: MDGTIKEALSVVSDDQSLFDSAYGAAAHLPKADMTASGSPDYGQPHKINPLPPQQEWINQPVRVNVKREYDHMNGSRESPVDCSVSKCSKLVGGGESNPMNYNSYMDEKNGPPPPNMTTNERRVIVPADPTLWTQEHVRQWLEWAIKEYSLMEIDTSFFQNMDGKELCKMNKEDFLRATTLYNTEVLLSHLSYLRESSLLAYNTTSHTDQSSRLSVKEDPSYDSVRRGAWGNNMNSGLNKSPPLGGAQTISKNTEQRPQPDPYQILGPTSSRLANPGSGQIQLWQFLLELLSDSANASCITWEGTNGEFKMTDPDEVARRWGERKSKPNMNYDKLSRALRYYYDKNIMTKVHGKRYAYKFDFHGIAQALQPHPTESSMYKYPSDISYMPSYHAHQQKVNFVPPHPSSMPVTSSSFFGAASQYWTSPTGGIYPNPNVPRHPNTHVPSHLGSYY
In a few lines: (§1)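 After expression in yeast as GST fusions, human transcription factors were bound to glutathione beads, DNA-barcoded and mixed with a tag-only sample. The pools were incubated with 200 nmole of a 16-mer random double-stranded DNA library in Tris/NaCl/DTT/glycerol buffer (30 min, room temperature), washed and crosslinked with 0.1% formaldehyde. Proximity ligation with BsaI/T4 ligase ran for 1 h at 37 °C, before PCR amplification and sequencing on an Illumina NextSeq500. Binding signal is a hexamer's read frequency for a factor divided by its frequency for the tag-only sample.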

Assay [2] deals with T2, GABPA (Homo sapiens, UniProt Q06546 1-454).
T2 sequence: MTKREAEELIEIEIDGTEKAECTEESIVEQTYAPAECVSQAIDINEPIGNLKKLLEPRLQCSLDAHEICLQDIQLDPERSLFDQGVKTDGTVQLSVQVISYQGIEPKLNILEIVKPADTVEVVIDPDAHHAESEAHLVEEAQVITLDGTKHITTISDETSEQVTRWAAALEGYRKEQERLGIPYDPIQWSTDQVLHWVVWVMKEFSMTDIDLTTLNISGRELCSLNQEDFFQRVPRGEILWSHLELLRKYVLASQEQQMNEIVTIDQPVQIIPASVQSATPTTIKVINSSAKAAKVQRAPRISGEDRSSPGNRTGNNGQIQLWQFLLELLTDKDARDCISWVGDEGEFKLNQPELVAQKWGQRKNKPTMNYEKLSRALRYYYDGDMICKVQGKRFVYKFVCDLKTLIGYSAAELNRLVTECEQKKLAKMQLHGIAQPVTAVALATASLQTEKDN
The essentials: as §1

Assay [3] has as its target T3, ERG (Homo sapiens, UniProt P11308 1-479).
T3 sequence: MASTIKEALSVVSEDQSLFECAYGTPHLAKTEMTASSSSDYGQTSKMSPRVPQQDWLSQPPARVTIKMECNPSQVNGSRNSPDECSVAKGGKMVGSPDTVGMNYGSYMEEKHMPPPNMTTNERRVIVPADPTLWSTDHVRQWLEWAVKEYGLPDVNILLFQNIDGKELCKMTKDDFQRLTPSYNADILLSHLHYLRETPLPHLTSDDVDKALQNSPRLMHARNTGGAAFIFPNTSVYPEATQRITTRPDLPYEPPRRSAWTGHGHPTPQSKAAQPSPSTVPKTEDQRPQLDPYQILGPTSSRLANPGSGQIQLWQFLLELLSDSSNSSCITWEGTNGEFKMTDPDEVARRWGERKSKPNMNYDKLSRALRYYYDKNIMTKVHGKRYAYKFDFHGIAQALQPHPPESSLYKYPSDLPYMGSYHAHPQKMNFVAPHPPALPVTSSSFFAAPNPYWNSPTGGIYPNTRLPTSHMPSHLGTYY
The essentials: as §1

The target of assay [4] is ELF1 (Homo sapiens, UniProt P32519 1-619). The essentials: as §1
Chain of ELF1 (P32519 whole entry): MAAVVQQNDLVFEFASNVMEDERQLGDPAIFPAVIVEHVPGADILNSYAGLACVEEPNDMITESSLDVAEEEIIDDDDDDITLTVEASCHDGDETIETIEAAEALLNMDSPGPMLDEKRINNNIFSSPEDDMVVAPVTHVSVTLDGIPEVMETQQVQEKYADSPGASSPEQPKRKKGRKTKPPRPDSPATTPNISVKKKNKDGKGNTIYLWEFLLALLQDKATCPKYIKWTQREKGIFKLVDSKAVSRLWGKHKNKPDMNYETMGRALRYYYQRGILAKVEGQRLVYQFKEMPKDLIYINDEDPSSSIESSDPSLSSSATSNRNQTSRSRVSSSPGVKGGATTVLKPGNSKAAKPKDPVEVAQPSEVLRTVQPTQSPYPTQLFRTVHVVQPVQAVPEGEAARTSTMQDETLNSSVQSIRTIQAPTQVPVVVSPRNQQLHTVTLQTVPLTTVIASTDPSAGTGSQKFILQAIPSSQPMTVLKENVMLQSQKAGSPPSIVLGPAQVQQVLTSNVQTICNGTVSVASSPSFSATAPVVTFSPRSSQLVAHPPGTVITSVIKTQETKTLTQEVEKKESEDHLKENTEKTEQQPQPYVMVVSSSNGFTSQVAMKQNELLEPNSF
Assay [5] deals with T4, EHF (Homo sapiens, UniProt Q9NZC4 1-300).
T4 sequence: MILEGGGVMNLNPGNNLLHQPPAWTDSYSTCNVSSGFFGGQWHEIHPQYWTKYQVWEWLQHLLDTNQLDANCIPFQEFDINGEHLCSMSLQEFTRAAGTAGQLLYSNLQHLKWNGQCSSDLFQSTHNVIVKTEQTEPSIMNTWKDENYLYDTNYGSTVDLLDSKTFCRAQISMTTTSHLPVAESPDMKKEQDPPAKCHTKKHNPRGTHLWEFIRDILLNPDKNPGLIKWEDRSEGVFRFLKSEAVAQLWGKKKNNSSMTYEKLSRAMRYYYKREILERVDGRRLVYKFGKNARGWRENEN
In a few lines: as §1

For assay [6], the target named is SPI1 (Homo sapiens, UniProt P17947 1-270). The essentials: as §1
Assay [7] has as its target SPIB (Homo sapiens, UniProt Q01892 1-262). In a few lines:
as §1

Assay [8] concerns the target T5, ELK3 (Homo sapiens, UniProt P41970 1-407).
T5 sequence: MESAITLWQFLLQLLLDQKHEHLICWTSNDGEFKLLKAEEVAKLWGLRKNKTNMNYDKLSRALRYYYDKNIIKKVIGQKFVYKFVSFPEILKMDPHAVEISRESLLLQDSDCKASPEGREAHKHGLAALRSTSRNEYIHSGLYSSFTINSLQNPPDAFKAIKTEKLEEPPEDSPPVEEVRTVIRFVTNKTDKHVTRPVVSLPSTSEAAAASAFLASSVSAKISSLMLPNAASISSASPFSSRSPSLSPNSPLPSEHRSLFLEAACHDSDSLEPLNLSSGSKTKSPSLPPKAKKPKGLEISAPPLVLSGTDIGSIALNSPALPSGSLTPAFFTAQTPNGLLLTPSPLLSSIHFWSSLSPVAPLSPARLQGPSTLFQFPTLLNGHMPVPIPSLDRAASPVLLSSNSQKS
The essentials: as §1

Assay [9] addresses T6, FEV (Homo sapiens, UniProt Q99581 1-238).
T6 sequence: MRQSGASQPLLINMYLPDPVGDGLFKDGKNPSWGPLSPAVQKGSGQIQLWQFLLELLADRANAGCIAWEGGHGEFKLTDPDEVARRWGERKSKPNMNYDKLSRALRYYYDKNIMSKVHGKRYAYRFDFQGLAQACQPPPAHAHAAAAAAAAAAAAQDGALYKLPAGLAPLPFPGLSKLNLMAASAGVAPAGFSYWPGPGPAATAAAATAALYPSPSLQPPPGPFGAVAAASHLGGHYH
In a few lines:
as §1

The target of assay [10] is ETV5 (Homo sapiens, UniProt P41161 1-510). In a few lines:
as §1

The target in assay [11] is T7, SPIC (Homo sapiens, UniProt Q8N5J4 1-248).
T7 sequence: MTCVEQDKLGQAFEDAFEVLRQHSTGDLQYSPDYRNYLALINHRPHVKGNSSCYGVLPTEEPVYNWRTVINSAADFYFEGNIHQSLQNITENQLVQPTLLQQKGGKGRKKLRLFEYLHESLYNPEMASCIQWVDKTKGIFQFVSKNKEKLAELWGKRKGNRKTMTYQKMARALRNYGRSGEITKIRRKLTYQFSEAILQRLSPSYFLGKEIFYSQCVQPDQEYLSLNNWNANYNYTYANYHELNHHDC
In a few lines:
as §1

Assay [12] concerns the target ELF4 (Homo sapiens, UniProt Q99607 1-663). The essentials:
as §1

Assay [13] has as its target ETV1 (Homo sapiens, UniProt P50549 1-477). In a few lines: as §1
Assay [14] deals with T8, ERF (Homo sapiens, UniProt P50548 1-548).
T8 sequence: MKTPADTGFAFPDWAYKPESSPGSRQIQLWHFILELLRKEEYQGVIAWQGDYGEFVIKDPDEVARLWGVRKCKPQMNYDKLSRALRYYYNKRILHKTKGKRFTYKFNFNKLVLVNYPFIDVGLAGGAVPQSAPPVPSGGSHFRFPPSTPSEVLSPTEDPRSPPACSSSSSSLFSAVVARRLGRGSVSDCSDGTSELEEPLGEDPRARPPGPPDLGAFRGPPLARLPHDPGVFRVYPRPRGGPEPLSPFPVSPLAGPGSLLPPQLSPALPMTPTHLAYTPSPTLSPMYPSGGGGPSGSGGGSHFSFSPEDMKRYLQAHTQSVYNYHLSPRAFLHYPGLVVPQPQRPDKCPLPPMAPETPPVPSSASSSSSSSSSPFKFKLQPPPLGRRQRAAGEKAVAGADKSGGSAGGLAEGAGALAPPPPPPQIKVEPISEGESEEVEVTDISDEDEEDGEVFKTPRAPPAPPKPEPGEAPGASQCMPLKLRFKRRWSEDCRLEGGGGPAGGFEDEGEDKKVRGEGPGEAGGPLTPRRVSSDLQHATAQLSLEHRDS
In a few lines:
as §1

Assay [15] has as its target T9, ETV3L (Homo sapiens, UniProt Q6ZN32 1-361).
T9 sequence: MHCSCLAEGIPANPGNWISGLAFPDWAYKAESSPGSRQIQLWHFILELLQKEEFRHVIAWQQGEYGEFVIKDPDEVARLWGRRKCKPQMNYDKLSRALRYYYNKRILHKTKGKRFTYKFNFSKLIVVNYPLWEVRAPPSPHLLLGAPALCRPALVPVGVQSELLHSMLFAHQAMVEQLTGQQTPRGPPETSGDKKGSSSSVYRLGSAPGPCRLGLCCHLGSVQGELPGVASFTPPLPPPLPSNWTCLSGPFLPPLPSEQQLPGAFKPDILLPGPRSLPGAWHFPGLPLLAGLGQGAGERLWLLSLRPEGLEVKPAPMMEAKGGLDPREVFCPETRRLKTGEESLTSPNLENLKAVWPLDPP
The essentials:
as §1

Assay [16] has as its target T10, ETS2 (Homo sapiens, UniProt P15036 1-469).
T10 sequence: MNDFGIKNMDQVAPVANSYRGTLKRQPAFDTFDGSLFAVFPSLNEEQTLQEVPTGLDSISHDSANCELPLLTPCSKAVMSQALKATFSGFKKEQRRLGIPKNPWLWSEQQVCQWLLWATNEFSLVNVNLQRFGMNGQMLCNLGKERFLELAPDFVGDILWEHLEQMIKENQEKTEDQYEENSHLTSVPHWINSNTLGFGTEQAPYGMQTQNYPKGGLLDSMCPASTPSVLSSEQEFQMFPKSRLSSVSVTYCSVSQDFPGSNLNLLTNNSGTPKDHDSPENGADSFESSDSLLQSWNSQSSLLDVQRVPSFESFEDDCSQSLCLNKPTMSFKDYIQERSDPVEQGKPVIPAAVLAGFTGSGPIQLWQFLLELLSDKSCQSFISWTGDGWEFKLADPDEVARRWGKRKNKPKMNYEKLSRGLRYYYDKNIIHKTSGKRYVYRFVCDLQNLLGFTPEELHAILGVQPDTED
The essentials:
as §1

Assay [17] addresses T11, ELF5 (Homo sapiens, UniProt Q9UKW6-2 1-255).
T11 sequence: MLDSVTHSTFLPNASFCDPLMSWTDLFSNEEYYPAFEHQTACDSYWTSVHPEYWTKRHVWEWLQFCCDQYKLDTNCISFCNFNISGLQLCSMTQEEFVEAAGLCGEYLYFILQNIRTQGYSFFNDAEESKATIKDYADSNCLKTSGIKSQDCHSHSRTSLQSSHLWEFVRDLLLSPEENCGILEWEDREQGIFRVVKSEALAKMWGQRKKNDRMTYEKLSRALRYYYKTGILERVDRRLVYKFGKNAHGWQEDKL
The essentials: as §1

Assay [18] deals with T12, ETV3 (Homo sapiens, UniProt P41162-2 1-143).
T12 sequence: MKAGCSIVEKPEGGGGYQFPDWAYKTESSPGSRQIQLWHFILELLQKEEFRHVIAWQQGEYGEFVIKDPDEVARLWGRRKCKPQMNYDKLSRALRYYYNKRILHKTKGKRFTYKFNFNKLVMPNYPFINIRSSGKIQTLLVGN
In a few lines: as §1

Assay [19] concerns the target ETV6 (Homo sapiens, UniProt P41212 1-452). The essentials: as §1

Chain of ETV6 (P41212 whole entry): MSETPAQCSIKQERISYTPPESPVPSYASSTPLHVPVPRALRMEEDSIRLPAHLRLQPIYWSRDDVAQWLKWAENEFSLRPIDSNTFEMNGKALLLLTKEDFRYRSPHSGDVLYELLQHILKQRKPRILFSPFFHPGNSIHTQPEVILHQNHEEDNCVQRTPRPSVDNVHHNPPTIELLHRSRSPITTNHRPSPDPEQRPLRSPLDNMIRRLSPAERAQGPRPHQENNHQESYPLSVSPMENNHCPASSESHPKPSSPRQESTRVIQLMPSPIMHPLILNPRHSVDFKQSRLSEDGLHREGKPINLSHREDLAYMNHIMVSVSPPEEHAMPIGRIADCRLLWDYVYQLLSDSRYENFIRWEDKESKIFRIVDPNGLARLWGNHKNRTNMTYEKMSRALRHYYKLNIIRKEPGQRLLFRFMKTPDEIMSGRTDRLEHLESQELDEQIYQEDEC
Chain of ETV5 (P41161 whole entry): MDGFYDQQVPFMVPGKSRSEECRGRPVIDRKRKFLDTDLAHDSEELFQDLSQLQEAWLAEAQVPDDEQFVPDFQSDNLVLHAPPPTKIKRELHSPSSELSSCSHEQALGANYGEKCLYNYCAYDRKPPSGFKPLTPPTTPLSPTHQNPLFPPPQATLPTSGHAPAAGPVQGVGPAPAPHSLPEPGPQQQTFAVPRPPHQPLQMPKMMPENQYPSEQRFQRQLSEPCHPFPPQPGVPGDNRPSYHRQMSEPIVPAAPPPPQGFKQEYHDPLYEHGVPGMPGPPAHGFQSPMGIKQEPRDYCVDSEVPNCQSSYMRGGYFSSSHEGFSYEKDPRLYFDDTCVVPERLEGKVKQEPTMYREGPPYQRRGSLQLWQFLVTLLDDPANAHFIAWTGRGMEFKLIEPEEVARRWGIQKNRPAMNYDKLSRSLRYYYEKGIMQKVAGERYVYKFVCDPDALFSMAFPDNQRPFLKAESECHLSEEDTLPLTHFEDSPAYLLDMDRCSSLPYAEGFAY
Chain of SPIB (Q01892 whole entry): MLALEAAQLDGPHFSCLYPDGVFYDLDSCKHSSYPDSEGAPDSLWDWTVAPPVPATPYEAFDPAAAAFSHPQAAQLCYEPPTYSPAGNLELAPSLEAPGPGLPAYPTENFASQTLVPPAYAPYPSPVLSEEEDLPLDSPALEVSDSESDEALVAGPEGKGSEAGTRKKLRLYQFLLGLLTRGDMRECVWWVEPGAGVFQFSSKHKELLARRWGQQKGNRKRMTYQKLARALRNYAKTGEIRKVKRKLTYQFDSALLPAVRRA
Chain of ELF4 (Q99607 whole entry): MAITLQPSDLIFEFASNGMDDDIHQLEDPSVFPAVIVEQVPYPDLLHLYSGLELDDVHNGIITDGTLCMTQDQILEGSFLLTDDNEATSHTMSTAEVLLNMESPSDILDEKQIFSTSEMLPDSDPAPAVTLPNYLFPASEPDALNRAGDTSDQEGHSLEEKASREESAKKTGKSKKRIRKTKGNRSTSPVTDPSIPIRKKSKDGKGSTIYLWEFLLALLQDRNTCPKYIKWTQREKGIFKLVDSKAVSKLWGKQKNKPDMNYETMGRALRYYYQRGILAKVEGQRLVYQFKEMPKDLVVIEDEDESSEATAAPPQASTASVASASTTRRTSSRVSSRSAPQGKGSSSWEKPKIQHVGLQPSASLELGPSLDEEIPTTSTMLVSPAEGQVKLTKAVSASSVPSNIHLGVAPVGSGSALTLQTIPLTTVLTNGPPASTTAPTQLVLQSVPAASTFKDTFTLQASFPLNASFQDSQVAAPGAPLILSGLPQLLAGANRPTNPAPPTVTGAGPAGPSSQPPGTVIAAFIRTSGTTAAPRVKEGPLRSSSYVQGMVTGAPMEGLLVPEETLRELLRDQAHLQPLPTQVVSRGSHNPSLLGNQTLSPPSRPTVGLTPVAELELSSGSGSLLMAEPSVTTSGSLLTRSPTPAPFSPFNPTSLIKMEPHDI
Chain of ETV1 (P50549 whole entry): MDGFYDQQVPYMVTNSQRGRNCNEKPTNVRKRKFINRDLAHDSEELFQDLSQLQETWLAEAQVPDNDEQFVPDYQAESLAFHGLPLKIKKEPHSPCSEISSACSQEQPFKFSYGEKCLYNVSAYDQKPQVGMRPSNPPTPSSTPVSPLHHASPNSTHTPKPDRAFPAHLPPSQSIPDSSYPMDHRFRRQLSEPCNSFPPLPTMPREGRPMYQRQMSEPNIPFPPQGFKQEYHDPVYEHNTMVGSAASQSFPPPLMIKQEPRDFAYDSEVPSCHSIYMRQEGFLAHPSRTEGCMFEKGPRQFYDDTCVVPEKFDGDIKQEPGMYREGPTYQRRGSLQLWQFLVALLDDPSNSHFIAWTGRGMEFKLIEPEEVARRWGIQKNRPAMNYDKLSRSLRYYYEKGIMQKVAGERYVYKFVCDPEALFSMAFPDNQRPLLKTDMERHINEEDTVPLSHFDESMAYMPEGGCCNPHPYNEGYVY

As for AAAGCG, the binding signal in assay [1] was 1.01 fold enrichment (6-mer frequency, TF over GST control); in assay [2], 1.03 fold enrichment (6-mer frequency, TF over GST control); in [3] it was 1.09 fold enrichment (6-mer frequency, TF over GST control); in assay [4] it was 1.06 fold enrichment (6-mer frequency, TF over GST control); in assay [5] it was 1.1 fold enrichment (6-mer frequency, TF over GST control); in [6], 1.53 fold enrichment (6-mer frequency, TF over GST control). In addition, the binding signal in assay [7] is 1.1 fold enrichment (6-mer frequency, TF over GST control); in [8] it was 1.08 fold enrichment (6-mer frequency, TF over GST control); in [9] it was 1.06 fold enrichment (6-mer frequency, TF over GST control); in [10], 1.18 fold enrichment (6-mer frequency, TF over GST control); in [11], 1.08 fold enrichment (6-mer frequency, TF over GST control); in assay [12] it was 1.11 fold enrichment (6-mer frequency, TF over GST control). Further, the binding signal is 1.05 fold enrichment (6-mer frequency, TF over GST control) in assay [13]; 1.13 fold enrichment (6-mer frequency, TF over GST control) in assay [14]; 1.04 fold enrichment (6-mer frequency, TF over GST control) in assay [15]; 1.04 fold enrichment (6-mer frequency, TF over GST control) in [16]; 1.07 fold enrichment (6-mer frequency, TF over GST control) in [17]; 1.14 fold enrichment (6-mer frequency, TF over GST control) in assay [18]. In addition, in [19], the binding signal was 1.1 fold enrichment (6-mer frequency, TF over GST control).

The values are drawn from article PMC7862700, “An all-to-all approach to the identification of sequence-specific readers for epigenetic DNA modifications on cytosine”.
